Assay results reported in the supplement of paper PMC3334620.
Over roughly 33,000 sequences, “E-score (-0.5 to 0.5)” has its median near -0.015; the highest 2% begin near 0.3. The list comes from a sample in which the highest values are over-represented; it also holds similar and randomly drawn sequences.

molecular target: T1, Abf1 (UniProt P14164); assay: PBM E-score (8-mer binding enrichment) (E-score (-0.5 to 0.5)); higher = stronger / more preferred TF binding; settings: protein concentration: 200 nM; construct: GST-full length
T1 sequence: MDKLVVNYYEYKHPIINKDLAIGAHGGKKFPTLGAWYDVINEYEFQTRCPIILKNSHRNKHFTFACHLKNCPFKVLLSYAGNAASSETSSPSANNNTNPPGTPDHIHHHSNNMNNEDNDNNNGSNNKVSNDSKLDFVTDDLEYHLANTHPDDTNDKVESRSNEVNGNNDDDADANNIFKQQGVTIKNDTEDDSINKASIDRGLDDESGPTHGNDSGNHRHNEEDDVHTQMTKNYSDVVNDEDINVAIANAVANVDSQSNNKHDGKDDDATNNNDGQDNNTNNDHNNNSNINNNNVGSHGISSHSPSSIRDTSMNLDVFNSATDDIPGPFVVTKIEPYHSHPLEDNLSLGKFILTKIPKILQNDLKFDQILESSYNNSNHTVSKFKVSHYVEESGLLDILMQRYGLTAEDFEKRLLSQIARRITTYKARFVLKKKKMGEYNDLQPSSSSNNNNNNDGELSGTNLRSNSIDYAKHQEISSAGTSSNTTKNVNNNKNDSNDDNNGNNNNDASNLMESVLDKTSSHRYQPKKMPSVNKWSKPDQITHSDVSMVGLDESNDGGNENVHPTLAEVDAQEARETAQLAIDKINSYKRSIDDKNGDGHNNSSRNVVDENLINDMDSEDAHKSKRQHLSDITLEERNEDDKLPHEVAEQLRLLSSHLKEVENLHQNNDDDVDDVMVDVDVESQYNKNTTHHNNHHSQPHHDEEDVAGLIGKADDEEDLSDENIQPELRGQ
Procedure: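 Universal 'all 10-mer' protein binding microarrays (Agilent AMADID 015681) probed with GST-tagged S. cerevisiae TFs (full-length or DBD) made by in vitro transcription/translation (PURExpress), about 100-200 nM. Bound TF was detected with fluorescent anti-GST. Each ungapped 8-mer (which stands for itself and its reverse complement) is scored by the PBM enrichment score (E-score), a modified Wilcoxon-Mann-Whitney statistic from -0.5 to +0.5, computed with the Universal PBM Analysis Suite. Scale: above 0.35 generally sequence-specific binding.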

Row | Sequence | PBM E-score
1 | ACGTGCAC | 0.112
2 | ATAAGTGC | 0.0214
3 | ACCATTTA | 0.0343
4 | TCGTAGAA | 0.393
5 | AAAACGCA | 0.00195
6 | CAACGATC | 0.103
7 | ACGAATGC | 0.185
8 | ATTGACAC | -0.12
9 | CATCATCA | 0.254
10 | AGCAGATG | -0.0843
11 | CCACGACA | 0.0558
12 | CAATACGG | 0.228
13 | AGTATGCA | 0.111
14 | TAGAAGCA | -0.0239
15 | AGGTATAG | -0.1
16 | CGTCGTCA | 0.24
17 | GCTGAGGA | -0.131
18 | AAATCACT | 0.374
19 | TATAAATA | 0.257
20 | ACGATCAC | 0.274
21 | GGGATCAC | -0.0214
22 | AACGACGA | 0.346
23 | CCCACGAA | 0.316
24 | ACGTACGT | 0.335
25 | CGGCCAAC | -0.133

Row | Sequence | PBM E-score
26 | TAAGGAAA | -0.0606
27 | ATCGTCGC | 0.362
28 | AATCGTGG | 0.125
29 | AATGTCAT | 0.306
30 | GACGACAA | 0.347
31 | GCTGATCA | 0.139
32 | AGTGATAA | 0.445
33 | GCTGGGTA | -0.0116
34 | GTACGAAA | 0.376
35 | AAAGAACT | 0.0334
36 | CAAGATGC | 0.148
37 | CAGCGGAC | -0.105
38 | AACACTGC | -0.155
39 | AAACCTGC | -0.168
40 | AGATGACT | -0.0855
41 | CCGACACC | -0.195
42 | ACGCAGCG | -0.162
43 | GATTGGTA | 0.109
44 | ATACGATC | 0.307
45 | ATGACAAA | 0.338
46 | AACACTTG | -0.0627
47 | AGGGACCG | -0.0817
48 | TCATATCA | 0.315
49 | GATATAAC | 0.307
50 | GATCACCA | 0.308

Row | Sequence | PBM E-score
51 | CGGTGATC | 0.214
52 | GCGGCGAA | -0.106
53 | AAATGGGT | -0.0572
54 | AACGAACA | 0.215
55 | ACTAAGTG | 0.108
56 | AATCATCG | 0.179
57 | GTCGACGA | 0.26
58 | GATAGGTA | 0.0863
59 | AACGGAAT | 0.15
60 | GATGGTGA | 0.0135
61 | CGTACTCC | 0.203
62 | GGACGTAC | -0.0265
63 | GATCGACA | 0.013
64 | CTTGATCA | 0.183
65 | CTCTTGTC | 0.024
66 | CCTTTTAA | 0.0637
67 | AAATATCC | 0.0659
68 | GCGTATCA | 0.109
69 | CTGTCTGC | -0.243
70 | CTCGCATA | -0.0654
71 | AATATCGA | 0.0788
72 | AGCGGTAC | -0.161
73 | CGGACATA | 0.0662
74 | AGCAGGTG | -0.0258
75 | ACACGGCA | 0.294

Row | Sequence | PBM E-score
76 | ATTGTCAC | 0.398
77 | CGGTACAA | 0.211
78 | ACGTGACT | 0.174
79 | CACACGAG | 0.107
80 | CCCACGAG | 0.0399
81 | ATTAGTGC | 0.148
82 | CGTGATAC | 0.23
83 | GGATAAAA | 0.158
84 | GAAATGAA | 0.164
85 | CAAACGGG | -0.0186
86 | CTTCGTCC | 0.0852
87 | GGGGATCA | -0.0388
88 | GGATGACA | 0.253
89 | ACTCCTGC | -0.173
90 | ATAATCAG | 0.0922
91 | CATTATCA | 0.329
92 | ATTGATAA | 0.27
93 | CATACGGC | 0.346
94 | CGCACGAC | 0.242
95 | AGGTTTGA | -0.188
96 | TATCGTCA | 0.33
97 | AGTGACTA | 0.324
98 | ATGATGCG | 0.104
99 | GATTCGTA | 0.262
100 | ATGATACA | 0.202

Row | Sequence | PBM E-score
101 | AAACTCAA | 0.0218
102 | ATACGTAC | 0.165
103 | CGTGATAA | 0.408
104 | CAGTCGGG | 0.0146
105 | CTTATCAA | 0.164
106 | ATCATTCA | 0.278
107 | ATGATATA | 0.403
108 | CCTACGAC | 0.288
109 | CGTGCCAG | 0.148
110 | AACTGCTG | -0.0316
111 | ACTGACGA | 0.305
112 | TAATCGGA | 0.0729
113 | CCACGGCG | 0.142
114 | AGCGTGCA | 0.0338
115 | GCTCACCA | -0.17
116 | TCAAGAGA | 0.0894
117 | TACACGGA | 0.329
118 | ACACACGA | 0.279
119 | GAAAACTA | -0.0964
120 | CTAAGTGA | 0.327
121 | AGTACTGA | -0.0709
122 | CGGAAGAG | -0.212
123 | ATGACAGG | -0.0297
124 | AAAAATCC | -0.0226
125 | ACCAGTGG | -0.261

Row | Sequence | PBM E-score
126 | GACTGAAA | -0.037
127 | ATCGTATA | 0.326
128 | AGAGTGAC | 0.288
129 | GGATATCA | 0.247
130 | CGTTCGAA | 0.311
131 | CCGACTAC | -0.119
132 | GAACAGCC | -0.195
133 | GAATTAAA | 0.00779
134 | GTCCCGAA | 0.00205
135 | CATGAACC | -0.00224
136 | CACTTCAG | 0.0421
137 | CTTACGTA | 0.212
138 | CAAGTTGA | -0.187
139 | GCTTCGCC | -0.147
140 | GGCGTATA | -0.0363
141 | ATATCACA | 0.282
142 | CAGAGTTC | -0.228
143 | CCTATGCA | 0.018
144 | AATGTCAG | -0.169
145 | GAGCACTA | 0.0823
146 | ATTACGGC | 0.184
147 | TAGTGATA | 0.433
148 | CTCGTACA | 0.342
149 | ATCACCAT | 0.254
150 | CGCGTACG | 0.271

Row | Sequence | PBM E-score
151 | ATAATCAA | 0.0595
152 | CGATGACA | 0.319
153 | ATCATACA | 0.236
154 | CGTGAGTC | 0.0135
155 | GAGATCAC | 0.347
156 | GCACACGC | -0.209
157 | ACTCTGAT | 0.043
158 | GCTTACGA | -0.071
159 | ATTTATGA | 0.229
160 | TAACTCTA | -0.0858
161 | AAGATCAC | 0.325
162 | CACAAAAA | 0.0732
163 | ATCGTCGA | 0.289
164 | AACGGCGC | 0.123
165 | CGTGCACG | 0.419
166 | GCTTATCA | 0.0367
167 | AGACCCCG | -0.0859
168 | GGTTCGTA | 0.14
169 | CGCCGTAG | 0.209
170 | CGTTACAC | 0.298
171 | ACACGATA | 0.295
172 | AGTGATGC | 0.319
173 | ATGTCACG | 0.437
174 | ATGTACGC | 0.027
175 | ATGTTACG | 0.087
